The values below come from PubChem BioAssay (NCI).

Assay in all cases: NCI-60 one-dose screen, 48 h (100 = growth as untreated, 0 = no growth, -100 = all killed)
One experiment concerns DU-145 prostate. To be noted: 10 µM unless noted.
For the next experiment, the system named is K-562 leukemia. To be noted: 10 µM unless noted.
The next experiment relates to MALME-3M melanoma. The settings on record: 10 µM unless noted.
A further experiment relates to MDA-MB-231 breast. The settings on record: 10 µM unless noted.
In a further experiment the test system is RXF 393 renal. To be noted: 10 µM unless noted.
In a further experiment the test system is SF-268 CNS. The settings on record: 10 µM unless noted.
The next experiment has as its system SF-295 CNS. The settings on record: 10 µM unless noted.
A further experiment deals with SF-539 CNS. The settings on record: 10 µM unless noted.
Another experiment deals with UACC-257 melanoma. To be noted: 10 µM unless noted.
The subject of the next experiment is M14 melanoma. The settings on record: 10 µM unless noted.
The subject of another experiment is HCT-15 colon. To be noted: 10 µM unless noted.
In another experiment the test system is HT29 colon. To be noted: 10 µM unless noted.
For another experiment, the system named is SNB-75 CNS. To be noted: 10 µM unless noted.
A further experiment relates to SNB-19 CNS. To be noted: 10 µM unless noted.
In a further experiment the test system is U251 CNS. To be noted: 10 µM unless noted.
In a further experiment the test system is PC-3 prostate. To be noted: 10 µM unless noted.
Another experiment has as its system SK-MEL-5 melanoma. To be noted: 10 µM unless noted.
For the next experiment, the system named is UACC-62 melanoma. The settings on record: 10 µM unless noted.
The next experiment deals with LOX IMVI melanoma. To be noted: 10 µM.
Another experiment deals with SK-MEL-28 melanoma. To be noted: 10 µM unless noted.

This is part of a sample that, as a whole, favours compounds with a hit. Of some 83,000 tested, about 20% had one in any assay.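 Cells were grown in 96-well plates and exposed to the test compound at a single concentration for 48 hours; results are reported as percent growth, with values below 10 considered active.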 Unmarked numbers belong to inactive results. The source made the active and inactive calls.

Take `CC1[C@H]2[C@H](C[C@H]3[C@@H]4CC=C5c6sc(Nc7ccccc7F)nc6CC[C@]5(C)[C@H]4CC[C@@]32C)O[C@]12CC[C@@H](C)CO2` (stereo not given in full): the growth with DU-145 prostate was -48.6% (active); in the experiment with K-562 leukemia, 1.23% (active); with MALME-3M melanoma, -73.9% (active); in the experiment on MDA-MB-231 breast, -57.5% (active); in the experiment on RXF 393 renal, -88.7% (active); with SF-268 CNS it was -53.5% (active). The growth in the experiment on SF-295 CNS was -75.5% (active); in the experiment with SF-539 CNS it was -87.9% (active); with UACC-257 melanoma, -85.1% (active); with M14 melanoma, -87.8% (active); in the experiment with HCT-15 colon it was -80% (active); with HT29 colon, -79.3% (active). The growth in the experiment on SNB-75 CNS was -55.6% (active); in the experiment with SNB-19 CNS, -37.5% (active); in the experiment with U251 CNS it was -88.2% (active); with PC-3 prostate, -47.2% (active); in the experiment with SK-MEL-5 melanoma, -58.1% (active); in the experiment on UACC-62 melanoma, -70.8% (active). The growth is -90.4% (active) with LOX IMVI melanoma and -97.1% (active) with SK-MEL-28 melanoma.
Turning to `CC(C)C(C(=O)O)n1c(O)c(/C=C2/C=c3cc4c(cc3=NC2=O)OCO4)sc1=S` (stereo not given), the growth with DU-145 prostate is 115%; in the experiment on K-562 leukemia, 109%; in the experiment with MALME-3M melanoma, 98.4%; in the experiment with MDA-MB-231 breast, 99.2%; with RXF 393 renal it was 116%; in the experiment with SF-268 CNS, 111%. For the same compound, the growth with SF-295 CNS was 102%; in the experiment on SF-539 CNS it was 104%; with UACC-257 melanoma, 107%; with M14 melanoma, 103%; in the experiment on HCT-15 colon, 101%; in the experiment with HT29 colon it was 119%. For the same compound, the growth was 101% in the experiment on SNB-75 CNS; 94.4% in the experiment with SNB-19 CNS; 106% in the experiment with U251 CNS; 106% in the experiment on PC-3 prostate; 103% in the experiment on SK-MEL-5 melanoma; 89.2% with UACC-62 melanoma. The growth is 94% with LOX IMVI melanoma and 110% in the experiment with SK-MEL-28 melanoma.
For the compound `C=CC(=O)Nc1ccc(C)c(Oc2ccc(Cl)cc2)c1`, the growth is 68.6% in the experiment with DU-145 prostate; 53.2% in the experiment on K-562 leukemia; 73.8% with MALME-3M melanoma; 44.1% with MDA-MB-231 breast; 38.5% in the experiment with RXF 393 renal; 57.1% in the experiment on SF-268 CNS. The growth is 58% in the experiment on SF-295 CNS; 30.2% in the experiment with SF-539 CNS; 66.6% in the experiment with UACC-257 melanoma; 72.3% with M14 melanoma; 49.7% in the experiment with HCT-15 colon; 60.2% in the experiment with HT29 colon. The growth with SNB-75 CNS was -8.04% (active); with SNB-19 CNS, 38%; with U251 CNS it was 36.5%; in the experiment on PC-3 prostate, 56%; with SK-MEL-5 melanoma it was 53%; in the experiment on UACC-62 melanoma, 41.6%. Also, the growth is 27.8% with LOX IMVI melanoma and 72% with SK-MEL-28 melanoma.
`Cc1ccc(NC(=O)CN2CCN(c3ncnc4c3cnn4-c3ccccc3)CC2)cc1`: the growth in the experiment on DU-145 prostate is 92.5%; with K-562 leukemia, 59.8%; with MALME-3M melanoma it was 90.8%; with MDA-MB-231 breast, 80.6%; in the experiment on RXF 393 renal, 86.7%; in the experiment on SF-268 CNS, 80.7%. Besides, the growth in the experiment on SF-295 CNS was 116%; in the experiment on SF-539 CNS, 84.6%; in the experiment with UACC-257 melanoma, 92.8%; with M14 melanoma, 100%; in the experiment on HCT-15 colon, 50.3%; with HT29 colon, 93.8%. The growth was 103% in the experiment with SNB-75 CNS; 85.9% in the experiment with SNB-19 CNS; 86.5% in the experiment with U251 CNS; 65.5% in the experiment on PC-3 prostate; 77.6% with SK-MEL-5 melanoma; 69.3% with UACC-62 melanoma. For the same compound, the growth was 23.3% with LOX IMVI melanoma and 86.5% in the experiment on SK-MEL-28 melanoma.
Regarding `Cc1ccc(S(=O)(=O)c2nc(S(=O)(=O)c3ccc(C)cc3)c(N3CCC(O)CC3)s2)cc1`, the growth in the experiment with DU-145 prostate was 70%; with K-562 leukemia, 29%; with MALME-3M melanoma, 92.2%; with MDA-MB-231 breast, 71.8%; in the experiment on RXF 393 renal, 33.6%; with SF-268 CNS, 70.3%. In addition, the growth with SF-295 CNS was 96.6%; in the experiment with SF-539 CNS, 73.7%; in the experiment on UACC-257 melanoma, 81.6%; with M14 melanoma, 71.2%; in the experiment on HCT-15 colon it was 22.9%; in the experiment on HT29 colon, 77.8%. Besides, the growth in the experiment with SNB-75 CNS was 97.5%; in the experiment with SNB-19 CNS, 68.3%; in the experiment on U251 CNS, 57.7%; in the experiment on PC-3 prostate it was 56.8%; with SK-MEL-5 melanoma, 78.1%; in the experiment with UACC-62 melanoma, 42%. Moreover, the growth in the experiment on LOX IMVI melanoma was 50.5%; in the experiment on SK-MEL-28 melanoma it was 81.9%.
On to `CCCCCCCS(=O)(=O)N1CCCC(C(=O)Nc2nc3ccc(NC(=O)c4ccc(F)c(OC)c4F)cc3s2)C1` (stereo not given), for which the growth in the experiment with DU-145 prostate was 63.5%; with K-562 leukemia it was 61.8%; in the experiment with MALME-3M melanoma, 35.4%; in the experiment on MDA-MB-231 breast, 14.7%; in the experiment with RXF 393 renal it was -48.1% (active); with SF-268 CNS, 63.1%. Besides, the growth was 48.7% with SF-295 CNS; 25.8% with SF-539 CNS; 69% with UACC-257 melanoma; 72.5% with M14 melanoma; 59.6% with HCT-15 colon; 60.2% with HT29 colon. The growth in the experiment with SNB-75 CNS was 64.7%; in the experiment with SNB-19 CNS, 31.9%; in the experiment on U251 CNS it was 38.6%; in the experiment with PC-3 prostate, 40.3%; with SK-MEL-5 melanoma it was 55%; in the experiment on UACC-62 melanoma it was 52.6%. The growth with LOX IMVI melanoma was 34%; in the experiment on SK-MEL-28 melanoma it was 74.2%.
For the compound `Cn1cc(-c2nc(N)nnc2-c2c[nH]c3ccc(F)cc23)c2cc(Br)cnc21`, the growth with DU-145 prostate is 10.1%; in the experiment with K-562 leukemia it was 5.23% (active); in the experiment with MALME-3M melanoma, 21.6%; in the experiment with MDA-MB-231 breast, 5.57% (active); in the experiment on RXF 393 renal, -4.53% (active); in the experiment on SF-268 CNS it was 4.51% (active). In addition, the growth with SF-295 CNS is 9.21% (active); in the experiment on SF-539 CNS, -11.5% (active); in the experiment on UACC-257 melanoma, 29.8%; with M14 melanoma, -9.79% (active); with HCT-15 colon, 3.56% (active); with HT29 colon it was -50.6% (active). Further, the growth was -15.8% (active) with SNB-75 CNS; 22.9% in the experiment on SNB-19 CNS; 1.09% (active) with U251 CNS; 8.22% (active) in the experiment on PC-3 prostate; -81.5% (active) in the experiment with SK-MEL-5 melanoma; 13.3% with UACC-62 melanoma. Also, the values for the growth with LOX IMVI melanoma and in the experiment with SK-MEL-28 melanoma were 13.9% and 24%, respectively.
Regarding `COc1ccc2oc(=O)c(C3(C)NC(=O)c4c(/C=C/C(=O)OC(C)(C)C)cccc4N3)cc2c1` (stereo not given), the growth in the experiment with DU-145 prostate was 69.5%; with K-562 leukemia, 25.5%; in the experiment with MALME-3M melanoma it was 40.5%; with MDA-MB-231 breast it was 49.1%; with RXF 393 renal it was 40.3%; in the experiment with SF-268 CNS, 58.1%. Moreover, the growth in the experiment with SF-295 CNS is 39.3%; in the experiment with SF-539 CNS it was 67.6%; in the experiment with UACC-257 melanoma it was 32.6%; in the experiment with M14 melanoma it was 48.7%; in the experiment on HCT-15 colon, 32.6%; in the experiment with HT29 colon, 39.1%. In addition, the growth with SNB-75 CNS was 56.3%; in the experiment on SNB-19 CNS, 50.8%; in the experiment with U251 CNS, 48.4%; with PC-3 prostate it was 15.6%; in the experiment with SK-MEL-5 melanoma, -59.8% (active); with UACC-62 melanoma, 20.4%. In addition, the growth in the experiment on LOX IMVI melanoma was 49.1%; in the experiment on SK-MEL-28 melanoma, 40.6%.
